# Most compounds without a hit are left out; they make up all but 7.6% or so of the library.
# MCF10A rerep = DNA re-replication induction in MCF 10a cells; MCF 10A DNA re-replication, Hoechst nuclear intensity, 48 h; Potency, µM (top dose mostly 46.1 µM), inactives show at the top dose activity, positive = re-replication, usual class: activators; 350,000 tested, 2.9% active; AID 624296; note: potency is the fitted concentration of half-maximal effect; % of control where 0% means no effect; nearly all actives have a fitted effect of over 50% in size
# hERG WT inh = blocks the wildtype human KCNH2 potassium channel. Q12809. U2OS, BacMam KCNH2, thallium flux FluxOr; hits give low values. activity change, % at 1.84 µM. 340,000 tested, 0.37% active. AID 720551;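 active = maximum activity change below -70%; inconclusive = maximum activity change between -70% and -50%; inactive = maximum activity change above -50%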; note: % is set by controls: 0 for no effect and ±100 for the full control effect
#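 U2OS cells transduced with wild-type KCNH2 virus are loaded with FluxOr dye for 45 min, and thallium flux is measured in kinetic reads before and after stimulation buffer. Rate constants are normalized to DMSO controls.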
# KB-3-1 cytotox = KB-3-1 parental cell cytotoxicity | KB-3-1 viability, CellTiter-Glo ATP luminescence, 72 h | Potency, µM (highest dose often 46.1 µM), actives largely listed as cytotoxic | 400,000 tested, 1.4% active; note: potency is the fitted concentration of half-maximal effect; % is set by controls: 0 for no effect and ±100 for the full control effect; nearly all actives have a fitted effect of over 60% in size
#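 Here the drug-naive KB-3-1 line serves as comparator for MDR sub-line selectivity; cells received compound titrations, 72 h at 37 °C, then CellTiter-Glo readout.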
# KCNH2 3.1 block = blocks the human KCNH2 3.1 channel isoform; activity change, % (tested at about 1.8 µM); U2OS KCNH2 3.1, thallium flux FluxOr; hits give low values; 340,000 tested, 0.95% active;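 active = maximum activity change below -70%; inconclusive = maximum activity change from -70% to -50%; inactive = maximum activity change above -50%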;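 note: thallium influx rate constant from kinetic fluorescence after stimulation buffer; % is set by controls: 0 for no effect and ±100 for the full control effect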
#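 Kinetic fluorescence (2 min after stimulation buffer) measures Tl+ influx through KCNH2 3.1 expressed by viral transduction in U2OS cells; the rate constant is normalized against DMSO controls serving as positive and negative references.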
# SW480 rerep = induces DNA re-replication in SW480 colon adenocarcinoma cells. SW480 DNA re-replication, Hoechst DNA content imaging, 48 h. Potency, µM (titrated, usually from 46.1 µM), inactives show at the highest dose re-replication activation, actives largely listed as activators. 340,000 tested, 1.8% active; note: potency is the fitted concentration of half-maximal effect; % of control where 0% means no effect; nearly all actives have a fitted effect of over 55% in size
#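 Image-based DNA-content assay: after two days of treatment, nuclei were labelled with the DNA dye Hoechst and imaged, and hits were compounds raising the count of nuclei showing high fluorescence intensity.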
# KB-V1 cytotox = KB-V1 MDR subline cytotoxicity; KB-V1 MDR cells viability, CellTiter-Glo, 72 h; Potency, µM (top dose mostly 46.1 µM), actives largely listed as cytotoxic; 400,000 tested, 3.4% active; note: potency is the fitted concentration of half-maximal effect; % is set by controls: 0 for no effect and ±100 for the full control effect; nearly all actives have a fitted effect of over 60% in size
#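 In this primary screen, KB-V1 cells overexpressing P-gp are incubated with library compounds (lowest to highest concentration) for 72 h at 37 degrees C before a luminescent ATP viability read.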
# * marks the source's active call; other numbers are inactive results; i = inactive; ? = inconclusive; . = not tested or not shown; ! = repeats disagree; [ ] = another dose, or the depositor's remark. Unless noted, calls come from the whole dose curve; as a rule, active = well fitted curve in the direction sought with a large enough effect; inconclusive = small, poorly fitted or top-dose-only effect, or another doubt; inactive = no such curve, though single readings can be large; an effect the other way counts as inactive or inconclusive.
SMILES,MCF10A rerep,hERG WT inh,KB-3-1 cytotox,KCNH2 3.1 block,SW480 rerep,KB-V1 cytotox
CCCSc1nnc(NC(=O)Nc2ccccc2)s1,?,5,?,2,?,21µM*
Cc1nc(-c2cccc(NS(=O)(=O)c3ccccc3)c2)cs1,?,1,i,-12,2%,i
COc1cccc(C(=O)C(=O)c2cccc(OC)c2OC)c1OC,1%,-1,i,0,-7%,i
O=C1/C(=C\c2ccco2)CCC/C1=C\c1ccco1,21µM*,2,i,11,?,i
COCCn1c(SCC(=O)Nc2ccc(S(N)(=O)=O)cc2)nc2ccccc21,?,6,i,-2,-2%[9.22 µM],i
Cc1nccc(-c2cc(-c3ccc(Cl)cc3Cl)no2)n1,-4%,-3,i,-2,-10%,i
O=C1CCC(/C=C/c2ccccc2)=NN1,0%,-18,?,-7,-31%,5.2µM*
S=C1Cc2ccccc2C(c2ccc(Cl)cc2)N1 (configuration not stated),16µM*,-3,i,3,?,i
Clc1ccc(-c2c[n+]3c(n2-c2ccccc2)SCC3)cc1,5%,-38,15µM*,17,-1%,i
CSCCC1NC2(C(=O)Nc3c2ccc(Cl)c3C)[C@@H]2C(=O)N(C3CCCC3)C(=O)[C@H]12 (some centres not stated),20%,-4,?,-7,?,4.1µM*
CCOC(=O)c1nnn(CC(=O)N2N=C(c3ccc(Cl)cc3)CC2c2ccccc2)c1C(=O)OCC (configuration not stated),19%,-12,i,-71*,-4%,?
CCCCN1CCCc2cc(CN(CCCN3CCOCC3)C(=O)Nc3ccc(OCC)cc3)ccc21,.,.,i,.,.,i
O=C(C[n+]1cc(-c2ccccc2)n2c1CCC2)N1c2ccccc2Sc2ccccc21,?,-1,6.5µM*,-13,4%,i
O=C(C1CCN(Cc2ccc(Cl)cc2)CC1)N1CCN(C(c2ccccc2)c2ccccc2)CC1,?,-3,21µM*,-41,?,?
COc1ccc(OC)c(CNC(=O)COc2cc(=O)n(C)c3ccccc23)c1,7%,-10,i,1,2%,18µM*
CC(=O)N/C(=C/c1ccccc1)c1sc2ccccc2[n+]1CCCCI,.,.,i,.,.,i
COc1ccc(NC(=O)COc2ccccc2C(=O)Nc2ccccc2)cc1,.,.,i,.,.,i
CNC(=O)c1sc(N2N=C3/C(=C\c4ccccc4)CCCC3C2c2ccccc2)nc1C (configuration not stated),?,-17,.,2,8.2µM*,.
CNC(C)C(=O)NC(C(=O)N1CCCC1C(=O)Nc1ccc2ncccc2c1)C(C)C (configuration not stated),92%,.,i,.,2%,i
Cc1ccc(C)c(C(=O)COC(=O)CCN2C(=O)C3C4CCC(C4)C3C2=O)c1 (configuration not stated),10%,-13,.,-7,0%,.
Cc1ccc(OCCCC(=O)Nc2ccc(Br)cc2)cc1,-1%,-3,i,0,0%,i
Cc1ccc(-c2c[n+](CC(=O)N3c4ccccc4Sc4ccccc43)c3n2CCC3)cc1,1%,9,?,0,1%,i
CC(=O)Nc1nn(C)c2nc3cc(C)ccc3cc12,7%,13,i,-4,12%,i
CC1CCC(N(CCCN)Cc2ccco2)CC1C (configuration not stated),-5%,3,i,11,-10%,?
CC(C)CC(C(=O)NCc1ccc(F)cc1)N1Cc2ccccc2C1=O (configuration not stated),.,.,i,.,.,i

# Screening results deposited in PubChem BioAssay by National Center for Advancing Translational Sciences (NCATS).
